Measurements: PubChem BioAssay AID1159580 (chemical genetic matrix, 2015)
About 2,000 (36%) of roughly 5,500 compounds were called active. Inconclusive results (about 18%) are left out. No stated cut-off is given here; in the data, active means normalized growth mostly below about 0.91 (no sharp cut-off); inconclusive means no clear call, values can overlap the other calls; inactive means mostly above about 0.92. This is one part of the list.

Assay: chemical genetic growth profiling, strain panel (AID 1159580);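 further: tested at 20 µM; growth read once vehicle control cultures reached saturation at 30 °C; 1 = growth at the plate median or of vehicle wells; lower values mean less growth of the strain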
Settings: growth OD

Measured: normalized growth

Nc1nc(=S)c2[nH]cnc2[nH]1
inactive: S. cerevisiae deletion strains, locus YJR075W, strain HOC1, hits give low values 1.03 | S. cerevisiae deletion strains, locus YKL009W, strain mrt4, hits give low values 1 | S. cerevisiae deletion strains, locus YKL068W, hits give low values 1 | S. cerevisiae deletion strains, locus YKL085W, strain MDH1 (second series), hits give low values 1.02 | S. cerevisiae deletion strains, locus YKL085W, strain MDH1, hits give low values 1.02 | S. cerevisiae deletion strains, locus YKL160W, strain elf1, hits give low values 0.943 | S. cerevisiae deletion strains, locus YKL190W, strain CNB1, hits give low values 1 | S. cerevisiae deletion strains, locus YKR001C, strain vps1, hits give low values 1.01 | S. cerevisiae deletion strains, locus YKR026C, strain gcn3, hits give low values 0.976 | S. cerevisiae deletion strains, locus YKR091W, strain srl3, hits give low values 0.975 | S. cerevisiae deletion strains, locus YLL001W, strain dnm1, hits give low values 1 | S. cerevisiae deletion strains, locus YLL026W, hits give low values 0.983 | S. cerevisiae deletion strains, locus YLL041C, strain sdh2, hits give low values 0.984 | S. cerevisiae deletion strains, locus YLR027C, strain aat2, hits give low values 0.992 | S. cerevisiae deletion strains, locus YLR039C, strain RIC1, hits give low values 1.08 | S. cerevisiae deletion strains, locus YLR058C, strain SHM2, hits give low values 1.01 | S. cerevisiae deletion strains, locus YLR102C, strain apc9, hits give low values 0.999 | S. cerevisiae deletion strains, locus YLR113W, strain HOG1, hits give low values 0.984 | S. cerevisiae deletion strains, locus YLR221C, strain rsa3, hits give low values 1.03 | S. cerevisiae deletion strains, locus YLR258W, strain gsy2, hits give low values 0.961 | S. cerevisiae deletion strains, locus YLR262C, strain YPT6 (second series), hits give low values 1 | S. cerevisiae deletion strains, locus YLR262C, strain YPT6, hits give low values 1.07 | S. cerevisiae deletion strains, locus YLR268W, strain sec22, hits give low values 1.01 | S. cerevisiae deletion strains, locus YLR320W, strain mms22, hits give low values 0.992 | S. cerevisiae deletion strains, locus YLR330W, strain CHS5, hits give low values 1.01 | S. cerevisiae deletion strains, locus YLR342W, strain FKS1 (second series), hits give low values 1 | S. cerevisiae deletion strains, locus YLR342W, strain FKS1, hits give low values 0.957 | S. cerevisiae deletion strains, locus YLR357W, strain rsc2, hits give low values 0.937 | S. cerevisiae deletion strains, locus YLR370C, strain arc18, hits give low values 0.974 | S. cerevisiae deletion strains, locus YLR371W, strain rom2, hits give low values 1 | S. cerevisiae deletion strains, locus YLR384C, strain iki3, hits give low values 0.97 | S. cerevisiae deletion strains, locus YLR418C, strain cdc73, hits give low values 1 | S. cerevisiae deletion strains, locus YML016C, strain PPZ1, hits give low values 1.01 | S. cerevisiae deletion strains, locus YML032C, strain rad52, hits give low values 0.996 | S. cerevisiae deletion strains, locus YML120C, strain ndi1, hits give low values 0.983 | S. cerevisiae deletion strains, locus YML124C, strain tub3, hits give low values 0.998 | S. cerevisiae deletion strains, locus YMR058W, strain fet3, hits give low values 1 | S. cerevisiae deletion strains, locus YMR078C, strain ctf18, hits give low values 0.997 | S. cerevisiae deletion strains, locus YMR125W, strain sto1, hits give low values 0.952 | S. cerevisiae deletion strains, locus YMR129W, hits give low values 0.971 | S. cerevisiae deletion strains, locus YMR205C, strain PFK2, hits give low values 0.995 | S. cerevisiae deletion strains, locus YMR223W, strain ubp8, hits give low values 0.985 | S. cerevisiae deletion strains, locus YMR231W, strain pep5, hits give low values 0.987 | S. cerevisiae deletion strains, locus YMR263W, strain SAP30, hits give low values 1 | S. cerevisiae deletion strains, locus YMR307W, strain GAS1, hits give low values 1.02 | S. cerevisiae deletion strains, locus YNL067W, strain RPL9B, hits give low values 1.02 | S. cerevisiae deletion strains, locus YNL071W, strain lat1, hits give low values 0.981 | S. cerevisiae deletion strains, locus YNL128W, strain TEP1, hits give low values 1.03 | S. cerevisiae deletion strains, locus YNL153C, strain GIM3, hits give low values 0.992 | S. cerevisiae deletion strains, locus YNL183C, strain NPR1, hits give low values 0.956 | S. cerevisiae deletion strains, locus YNL209W, strain ssb2, hits give low values 0.98 | S. cerevisiae deletion strains, locus YNL233W, strain BNI4, hits give low values 1.01 | S. cerevisiae deletion strains, locus YNL248C, strain rpa49, hits give low values 0.92 | S. cerevisiae deletion strains, locus YNL250W, strain rad50, hits give low values 0.992 | S. cerevisiae deletion strains, locus YNL271C, strain bni1, hits give low values 1 | S. cerevisiae deletion strains, locus YNL298W, strain CLA4, hits give low values 1.01 | S. cerevisiae deletion strains, locus YNL307C, strain MCK1, hits give low values 1 | S. cerevisiae deletion strains, locus YNL322C, strain KRE1 (second series), hits give low values 0.963 | S. cerevisiae deletion strains, locus YNL322C, strain KRE1, hits give low values 1.02 | S. cerevisiae deletion strains, locus YNR049C, strain mso1, hits give low values 0.979 | S. cerevisiae deletion strains, locus YNR052C, strain pop2, hits give low values 0.999 | S. cerevisiae deletion strains, locus YOL006C, strain TOP1, hits give low values 1.06 | S. cerevisiae deletion strains, locus YOL012C, strain htz1 1.07 | S. cerevisiae deletion strains, locus YOL147C, strain pex11, hits give low values 0.995 | S. cerevisiae deletion strains, locus YOR001W, strain rrp6, hits give low values 1.01 | S. cerevisiae deletion strains, locus YOR061W, strain CKA2, hits give low values 1.01 | S. cerevisiae deletion strains, locus YOR069W, strain VPS5, hits give low values 1.01 | S. cerevisiae deletion strains, locus YOR070C, strain gyp1, hits give low values 0.973 | S. cerevisiae deletion strains, locus YOR080W, strain dia2, hits give low values 0.996 | S. cerevisiae deletion strains, locus YOR083W, strain WHI5, hits give low values 0.914 | S. cerevisiae deletion strains, locus YOR106W, strain vam3, hits give low values 0.96 | S. cerevisiae deletion strains, locus YOR136W, strain idh2, hits give low values 0.999 | S. cerevisiae deletion strains, locus YOR144C, strain elg1, hits give low values 0.999 | S. cerevisiae deletion strains, locus YOR184W, strain ser1, hits give low values 1.01 | S. cerevisiae deletion strains, locus YOR231W, strain MKK1, hits give low values 1.02 | S. cerevisiae deletion strains, locus YOR265W, strain rbl2, hits give low values 0.991 | S. cerevisiae deletion strains, locus YOR270C, strain vph1, hits give low values 1.03 | S. cerevisiae deletion strains, locus YOR290C, strain snf2, hits give low values 0.942 | S. cerevisiae deletion strains, locus YOR316C, strain cot1, hits give low values 0.997 | S. cerevisiae deletion strains, locus YPL051W, strain arl3, hits give low values 0.964 | S. cerevisiae deletion strains, locus YPL055C, strain LGE1, hits give low values 1.02 | S. cerevisiae deletion strains, locus YPL078C, strain atp4, hits give low values 0.95 | S. cerevisiae deletion strains, locus YPL106C, strain sse1, hits give low values 0.977 | S. cerevisiae deletion strains, locus YPL240C, strain hsp82, hits give low values 1.02 | S. cerevisiae deletion strains, locus YPL241C, strain CIN2, hits give low values 1.01 | S. cerevisiae deletion strains, locus YPL256C, strain CLN2, hits give low values 0.964 | S. cerevisiae deletion strains, locus YPR119W, strain clb2, hits give low values 1.01 | S. cerevisiae deletion strains, locus YPR141C, strain kar3, hits give low values 0.997 | S. cerevisiae deletion strains, locus YPR163C, strain tif3, hits give low values 1 | S. cerevisiae deletion strains, locus YPR167C, strain met16, hits give low values 1 | S. cerevisiae deletion strains, strain wtn01, hits give low values 0.98 | S. cerevisiae strains, strain wild type, hits give low values 1.01
